Experiments:
Assay in all cases: log2 ratio of Biotin-Ahx-Ub-VS probe labelling (fragment/DMSO); higher = less target engagement (more negative = stronger competition), active = hit call of the paper (q ≤ 0.05, log2 ratio ≤ -1)
Conditions in all cases: compound concentration: 200 uM; treatment time: 3 h
[1] = biological target: USP34 (UniProt Q70CQ2)
How it was run: (§1)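 In triplicate, 495 µg of HEK293T lysate per sample was incubated with fragment at 200 µM or vehicle for 3 h. Biotin-Ahx-Ub-VS was then added to 0.5 µM final for 1 h, and labelled DUBs were captured with NeutrAvidin, digested with LysC and trypsin, and measured by diaPASEF LC-MS/MS. Data are average log2 fragment/vehicle ratios by unpaired t-test from global-median-normalised Spectronaut label-free quantities, restricted to proteins with ≥2 unique peptides.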

[2] = biological target: T1, USP36 (UniProt Q9P275)
T1 sequence (whole entry): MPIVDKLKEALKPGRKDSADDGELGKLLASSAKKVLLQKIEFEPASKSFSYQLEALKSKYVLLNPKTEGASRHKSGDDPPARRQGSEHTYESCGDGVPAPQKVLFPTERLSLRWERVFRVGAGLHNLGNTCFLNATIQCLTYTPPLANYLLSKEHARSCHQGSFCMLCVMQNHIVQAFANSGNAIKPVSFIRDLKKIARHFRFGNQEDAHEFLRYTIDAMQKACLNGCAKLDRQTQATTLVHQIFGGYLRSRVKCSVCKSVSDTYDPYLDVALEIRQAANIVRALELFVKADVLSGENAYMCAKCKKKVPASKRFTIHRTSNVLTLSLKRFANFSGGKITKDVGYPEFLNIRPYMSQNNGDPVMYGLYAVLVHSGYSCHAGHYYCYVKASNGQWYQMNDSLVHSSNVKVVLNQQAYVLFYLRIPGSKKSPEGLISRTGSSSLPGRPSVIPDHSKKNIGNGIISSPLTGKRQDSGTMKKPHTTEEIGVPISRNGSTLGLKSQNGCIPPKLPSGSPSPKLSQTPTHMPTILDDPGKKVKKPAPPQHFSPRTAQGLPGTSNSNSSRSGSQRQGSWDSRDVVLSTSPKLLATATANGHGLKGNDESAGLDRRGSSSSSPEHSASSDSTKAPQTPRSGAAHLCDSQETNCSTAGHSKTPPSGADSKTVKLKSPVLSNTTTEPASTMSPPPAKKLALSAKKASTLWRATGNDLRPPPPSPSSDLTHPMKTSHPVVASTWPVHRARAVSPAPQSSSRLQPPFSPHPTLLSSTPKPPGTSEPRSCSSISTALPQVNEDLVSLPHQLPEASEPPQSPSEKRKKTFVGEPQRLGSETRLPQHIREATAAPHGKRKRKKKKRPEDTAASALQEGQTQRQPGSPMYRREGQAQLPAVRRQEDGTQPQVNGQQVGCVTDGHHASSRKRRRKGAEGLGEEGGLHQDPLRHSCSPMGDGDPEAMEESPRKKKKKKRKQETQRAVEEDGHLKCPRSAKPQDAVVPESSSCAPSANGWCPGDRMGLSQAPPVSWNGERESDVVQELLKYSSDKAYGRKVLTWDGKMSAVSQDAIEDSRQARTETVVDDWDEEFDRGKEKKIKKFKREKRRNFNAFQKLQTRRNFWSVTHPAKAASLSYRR
How it was run: as §1

[3] = biological target: T2, USP38 (UniProt Q8NB14)
T2 sequence (whole entry): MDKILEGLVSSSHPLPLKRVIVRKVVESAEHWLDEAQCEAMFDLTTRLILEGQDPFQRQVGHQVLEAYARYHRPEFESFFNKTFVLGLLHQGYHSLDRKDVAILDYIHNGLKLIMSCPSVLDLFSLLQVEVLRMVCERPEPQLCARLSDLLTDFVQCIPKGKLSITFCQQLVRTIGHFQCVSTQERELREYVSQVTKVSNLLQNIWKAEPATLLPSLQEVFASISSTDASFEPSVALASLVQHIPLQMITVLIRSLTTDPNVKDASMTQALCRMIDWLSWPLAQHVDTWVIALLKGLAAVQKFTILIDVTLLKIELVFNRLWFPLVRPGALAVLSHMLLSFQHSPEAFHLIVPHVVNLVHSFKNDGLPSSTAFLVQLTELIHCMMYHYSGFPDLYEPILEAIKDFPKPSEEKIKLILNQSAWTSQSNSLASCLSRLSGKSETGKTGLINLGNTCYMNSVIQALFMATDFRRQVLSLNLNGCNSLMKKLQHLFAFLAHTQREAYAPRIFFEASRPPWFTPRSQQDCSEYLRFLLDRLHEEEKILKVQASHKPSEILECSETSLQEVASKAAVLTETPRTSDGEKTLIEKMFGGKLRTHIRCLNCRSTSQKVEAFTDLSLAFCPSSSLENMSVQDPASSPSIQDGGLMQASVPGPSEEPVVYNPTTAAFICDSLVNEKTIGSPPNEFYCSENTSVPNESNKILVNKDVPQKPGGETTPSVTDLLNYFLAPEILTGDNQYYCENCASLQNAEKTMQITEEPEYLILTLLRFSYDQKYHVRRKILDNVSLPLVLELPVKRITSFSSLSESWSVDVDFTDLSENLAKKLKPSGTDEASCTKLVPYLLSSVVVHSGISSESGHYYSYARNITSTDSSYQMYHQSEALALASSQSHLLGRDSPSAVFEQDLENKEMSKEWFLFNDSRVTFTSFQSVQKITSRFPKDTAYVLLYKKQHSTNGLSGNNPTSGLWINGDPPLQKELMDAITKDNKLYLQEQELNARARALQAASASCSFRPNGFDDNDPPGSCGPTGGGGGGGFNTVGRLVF
How it was run: as §1

[4] = biological target: T3, USP39 (UniProt Q53GS9)
T3 sequence (whole entry): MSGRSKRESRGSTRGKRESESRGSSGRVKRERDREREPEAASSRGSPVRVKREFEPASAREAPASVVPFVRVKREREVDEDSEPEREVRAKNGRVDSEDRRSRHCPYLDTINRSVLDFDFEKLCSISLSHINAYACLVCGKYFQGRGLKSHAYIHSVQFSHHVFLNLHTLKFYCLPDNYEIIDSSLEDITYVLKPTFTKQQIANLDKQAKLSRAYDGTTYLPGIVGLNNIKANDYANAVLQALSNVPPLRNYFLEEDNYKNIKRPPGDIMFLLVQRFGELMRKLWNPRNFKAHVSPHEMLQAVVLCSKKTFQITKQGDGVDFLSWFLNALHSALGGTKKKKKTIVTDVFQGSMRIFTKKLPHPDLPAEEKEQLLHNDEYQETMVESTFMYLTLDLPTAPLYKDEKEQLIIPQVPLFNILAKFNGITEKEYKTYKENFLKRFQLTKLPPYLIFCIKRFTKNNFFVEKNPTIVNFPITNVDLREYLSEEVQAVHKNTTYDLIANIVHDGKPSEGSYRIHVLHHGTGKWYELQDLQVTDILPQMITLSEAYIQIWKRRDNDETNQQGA
How it was run: as §1

[5] = biological target: T4, USP4 (UniProt Q13107)
T4 sequence (whole entry): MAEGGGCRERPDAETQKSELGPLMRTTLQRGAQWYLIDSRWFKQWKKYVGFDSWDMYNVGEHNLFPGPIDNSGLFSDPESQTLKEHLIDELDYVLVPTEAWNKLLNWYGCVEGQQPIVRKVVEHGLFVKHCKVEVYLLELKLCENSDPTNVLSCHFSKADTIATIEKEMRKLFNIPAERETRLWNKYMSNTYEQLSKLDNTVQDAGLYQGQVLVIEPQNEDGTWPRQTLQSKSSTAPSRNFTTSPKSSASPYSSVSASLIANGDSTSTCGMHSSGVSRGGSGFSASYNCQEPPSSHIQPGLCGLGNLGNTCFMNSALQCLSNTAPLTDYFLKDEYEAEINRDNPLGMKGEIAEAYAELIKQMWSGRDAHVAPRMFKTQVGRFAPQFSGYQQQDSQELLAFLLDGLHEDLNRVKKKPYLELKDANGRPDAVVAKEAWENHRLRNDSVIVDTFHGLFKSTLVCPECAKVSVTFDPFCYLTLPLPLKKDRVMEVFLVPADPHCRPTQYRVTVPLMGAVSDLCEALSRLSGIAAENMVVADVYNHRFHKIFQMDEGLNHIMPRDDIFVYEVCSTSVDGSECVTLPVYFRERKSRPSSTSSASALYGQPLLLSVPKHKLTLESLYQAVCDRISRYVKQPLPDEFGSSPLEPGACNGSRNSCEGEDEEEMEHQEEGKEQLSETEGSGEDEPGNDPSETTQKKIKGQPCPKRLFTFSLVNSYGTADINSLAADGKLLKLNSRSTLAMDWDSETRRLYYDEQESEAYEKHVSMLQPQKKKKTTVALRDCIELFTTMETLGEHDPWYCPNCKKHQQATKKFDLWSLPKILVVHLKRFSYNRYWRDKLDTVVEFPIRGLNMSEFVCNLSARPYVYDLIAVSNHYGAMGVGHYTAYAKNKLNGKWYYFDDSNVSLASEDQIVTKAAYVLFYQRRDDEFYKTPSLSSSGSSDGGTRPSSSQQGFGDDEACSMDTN
How it was run: as §1

Measured: log2 ratio of Biotin-Ahx-Ub-VS probe labelling

Chain of USP34 (Q70CQ2 whole entry, the tested form may be a part): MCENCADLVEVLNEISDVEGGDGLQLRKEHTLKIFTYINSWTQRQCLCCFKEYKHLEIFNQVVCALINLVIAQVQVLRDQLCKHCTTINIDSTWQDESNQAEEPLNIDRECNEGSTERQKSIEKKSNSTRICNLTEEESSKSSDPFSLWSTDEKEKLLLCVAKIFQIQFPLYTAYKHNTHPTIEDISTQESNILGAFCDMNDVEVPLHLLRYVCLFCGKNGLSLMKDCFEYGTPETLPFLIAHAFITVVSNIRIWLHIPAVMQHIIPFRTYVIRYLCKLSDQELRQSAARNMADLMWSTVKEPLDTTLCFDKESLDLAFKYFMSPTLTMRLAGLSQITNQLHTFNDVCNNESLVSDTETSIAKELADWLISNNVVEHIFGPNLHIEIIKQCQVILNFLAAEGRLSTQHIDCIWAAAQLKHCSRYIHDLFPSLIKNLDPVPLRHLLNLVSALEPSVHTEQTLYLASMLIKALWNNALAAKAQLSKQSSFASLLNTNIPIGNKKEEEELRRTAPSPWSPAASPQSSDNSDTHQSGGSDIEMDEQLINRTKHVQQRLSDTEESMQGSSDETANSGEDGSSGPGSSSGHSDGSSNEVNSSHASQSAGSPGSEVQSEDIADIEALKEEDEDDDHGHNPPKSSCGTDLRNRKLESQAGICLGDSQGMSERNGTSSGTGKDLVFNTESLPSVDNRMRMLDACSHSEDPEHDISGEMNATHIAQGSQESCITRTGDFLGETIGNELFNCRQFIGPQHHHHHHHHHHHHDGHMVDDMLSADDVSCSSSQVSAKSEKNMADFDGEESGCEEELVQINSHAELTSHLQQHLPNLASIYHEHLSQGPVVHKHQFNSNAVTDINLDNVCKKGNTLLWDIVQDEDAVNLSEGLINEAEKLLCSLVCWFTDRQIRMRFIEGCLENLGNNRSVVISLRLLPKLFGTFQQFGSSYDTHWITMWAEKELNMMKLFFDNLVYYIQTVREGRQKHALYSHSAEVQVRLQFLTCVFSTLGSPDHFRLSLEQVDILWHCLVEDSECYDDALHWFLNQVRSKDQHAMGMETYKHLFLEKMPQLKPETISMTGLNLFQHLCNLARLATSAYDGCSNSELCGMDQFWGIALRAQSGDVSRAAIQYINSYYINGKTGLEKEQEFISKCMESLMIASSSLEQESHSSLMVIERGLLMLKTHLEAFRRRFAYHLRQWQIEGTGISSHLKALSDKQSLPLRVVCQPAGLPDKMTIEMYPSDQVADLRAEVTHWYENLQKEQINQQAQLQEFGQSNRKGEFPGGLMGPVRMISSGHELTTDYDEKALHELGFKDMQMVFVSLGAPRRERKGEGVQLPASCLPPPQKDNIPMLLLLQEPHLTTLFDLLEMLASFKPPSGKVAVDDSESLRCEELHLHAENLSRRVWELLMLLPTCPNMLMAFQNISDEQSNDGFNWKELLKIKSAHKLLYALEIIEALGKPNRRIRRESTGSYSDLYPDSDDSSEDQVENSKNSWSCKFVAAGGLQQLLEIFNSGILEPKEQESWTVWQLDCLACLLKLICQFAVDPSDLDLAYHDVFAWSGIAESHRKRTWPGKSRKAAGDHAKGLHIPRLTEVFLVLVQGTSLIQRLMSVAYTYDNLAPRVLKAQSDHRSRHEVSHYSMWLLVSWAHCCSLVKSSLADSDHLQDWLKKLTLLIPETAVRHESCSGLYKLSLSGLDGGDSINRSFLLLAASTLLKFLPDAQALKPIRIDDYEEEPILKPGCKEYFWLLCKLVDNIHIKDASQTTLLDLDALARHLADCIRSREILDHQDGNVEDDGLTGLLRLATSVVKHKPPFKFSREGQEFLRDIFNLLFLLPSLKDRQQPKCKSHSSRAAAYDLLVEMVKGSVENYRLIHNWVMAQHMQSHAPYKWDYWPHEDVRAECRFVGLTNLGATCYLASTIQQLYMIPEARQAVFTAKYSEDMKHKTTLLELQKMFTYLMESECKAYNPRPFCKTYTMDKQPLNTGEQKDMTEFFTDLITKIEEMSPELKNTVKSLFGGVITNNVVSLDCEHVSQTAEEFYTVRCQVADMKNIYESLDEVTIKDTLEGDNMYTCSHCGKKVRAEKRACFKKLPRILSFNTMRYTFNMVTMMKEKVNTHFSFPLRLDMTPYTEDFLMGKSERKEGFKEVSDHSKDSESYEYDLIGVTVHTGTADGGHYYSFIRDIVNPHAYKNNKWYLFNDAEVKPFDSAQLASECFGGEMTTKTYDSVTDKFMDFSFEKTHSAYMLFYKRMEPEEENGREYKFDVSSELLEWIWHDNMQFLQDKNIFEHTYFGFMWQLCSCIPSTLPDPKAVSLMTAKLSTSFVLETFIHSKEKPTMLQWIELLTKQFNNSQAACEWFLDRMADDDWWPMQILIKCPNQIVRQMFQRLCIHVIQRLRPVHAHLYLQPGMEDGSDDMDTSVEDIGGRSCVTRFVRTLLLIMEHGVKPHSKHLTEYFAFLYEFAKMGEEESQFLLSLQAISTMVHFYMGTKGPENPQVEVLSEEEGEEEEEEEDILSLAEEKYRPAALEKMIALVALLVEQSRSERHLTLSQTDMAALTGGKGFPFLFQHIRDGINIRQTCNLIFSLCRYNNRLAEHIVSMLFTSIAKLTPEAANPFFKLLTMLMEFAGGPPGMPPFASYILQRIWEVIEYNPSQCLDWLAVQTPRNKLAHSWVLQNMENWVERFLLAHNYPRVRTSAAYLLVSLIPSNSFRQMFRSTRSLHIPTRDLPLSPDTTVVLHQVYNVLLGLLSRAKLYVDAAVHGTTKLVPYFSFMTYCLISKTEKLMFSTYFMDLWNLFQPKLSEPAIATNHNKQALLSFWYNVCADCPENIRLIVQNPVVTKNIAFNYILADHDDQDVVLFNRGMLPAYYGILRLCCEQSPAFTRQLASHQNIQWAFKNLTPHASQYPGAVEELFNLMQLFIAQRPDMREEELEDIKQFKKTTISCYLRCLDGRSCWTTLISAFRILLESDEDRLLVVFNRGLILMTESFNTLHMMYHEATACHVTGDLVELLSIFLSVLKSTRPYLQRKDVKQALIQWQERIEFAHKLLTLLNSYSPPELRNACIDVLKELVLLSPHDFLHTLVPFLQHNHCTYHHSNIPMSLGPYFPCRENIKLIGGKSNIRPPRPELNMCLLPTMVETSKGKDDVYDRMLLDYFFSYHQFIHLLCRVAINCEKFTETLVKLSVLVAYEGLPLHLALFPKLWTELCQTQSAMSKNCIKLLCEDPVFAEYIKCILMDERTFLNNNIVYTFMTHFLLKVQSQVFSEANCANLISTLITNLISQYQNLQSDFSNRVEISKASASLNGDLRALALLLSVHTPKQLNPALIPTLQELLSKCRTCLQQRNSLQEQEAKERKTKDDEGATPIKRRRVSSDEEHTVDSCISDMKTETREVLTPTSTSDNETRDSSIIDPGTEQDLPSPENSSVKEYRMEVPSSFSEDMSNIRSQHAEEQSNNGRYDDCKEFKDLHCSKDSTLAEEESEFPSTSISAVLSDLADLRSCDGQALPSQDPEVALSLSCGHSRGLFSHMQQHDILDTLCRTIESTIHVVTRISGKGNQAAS

CC(NC(=O)CCl)c1cccc(Cl)c1 (stereo not given)
inactive: [1] -0.653 | [2] -0.283 | [3] -0.175 | [4] -0.294 | [5] -0.239

Reference: the supplement of paper PMC11732987, “Enantioselective OTUD7B fragment discovery through chemoproteomics screening and high-throughput optimisation” (Communications Chemistry, 2025)
